Experimental data taken from PubChem BioAssay (NCATS).
Where “and” joins values, the source holds several entries; their conditions need not be identical. Identical values can stand only once. Results filed as inconclusive are left out. Calls of active or inactive are those of the source. Unless noted, calls follow the shape of the full dose curve.

Tests used:
[1] = biological target: Estrogen receptor (Homo sapiens) (UniProt P03372); assay: qHTS assay for small molecule agonists of estrogen receptor alpha signaling (AID 588514);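 also: 0% = vehicle only and 100% = reference agonist; nearly all actives have a fitted effect of over 70% in size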
Procedure, shortened: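 Reporter-gene assay. […] controls beta-lactamase in HEK 293 GripTite cells; after 18 hrs with compound, CCF4 substrate is added for 2 hrs and fluorescence is read.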

[2] = biological target: Glucocorticoid receptor (Homo sapiens) (UniProt P04150); assay: qHTS assay for small molecule agonists of glucocorticoid receptor signaling (AID 588532; active = well fitted curve in the direction sought with a large enough effect in the signal ratio, with a control signal flat; the % refers to the signal ratio;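 also: 100% = dexamethasone at 0.1 µM and 0% = DMSO only wells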); details: HeLa MMTV-bla, beta-lactamase ratio, agonist, 18 h; stronger effect = higher value; percent of dexamethasone control, DMSO zero
Procedure, shortened: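 Cells were plated and rested 3-5 h at 37 C, compounds were added in titration and incubated 18 h, then CCF4 substrate was loaded for 2 h at RT before reading blue/green fluorescence. EC50 came from Hill-equation fitting.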

[3] = biological target: Glucocorticoid receptor (Homo sapiens) (UniProt P04150); assay: qHTS assay for small molecule antagonists of glucocorticoid receptor signaling (AID 588533; active = well fitted inhibition curve with a large enough effect in the signal ratio, with a control signal flat, not every such curve was filed as active; the % refers to the signal ratio;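 also: cells stimulated with 2 nM dexamethasone as agonist; % is scaled to controls: 0 for no effect and ±100 for the full control effect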)
Procedure, shortened: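 Antagonist-mode qHTS: compound titrations added to GRE-bla HeLa cells, then dexamethasone 2 nM final; 18 h, 37 C. CCF4 FRET fluorescence normalized to dexamethasone and DMSO; IC50 from Hill fit.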

[4] = qHTS assay for small molecule antagonists of peroxisome proliferator-activated receptor delta signaling (AID 588535); details: HEK293T PPARd-UAS-bla, beta-lactamase FRET ratio, 18 h; 460 nm channel;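 also: cells co-treated with a PPAR-delta agonist as stimulator during compound exposure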
Procedure, shortened: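 Cells were seeded at 4000 per well in assay medium containing 2% charcoal/dextran FBS and held 5 hrs at 37 C. Compounds were then added for 18 hrs. CCF4 substrate was applied for 2 hrs at room temperature before fluorescence reading.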

[5] = biological target: Peroxisome proliferator-activated receptor gamma (Homo sapiens) (UniProt P37231); assay: qHTS assay for small molecule agonists of peroxisome proliferator-activated receptor gamma signaling (AID 588536; active = well fitted curve in the direction sought with a large enough effect in the signal ratio, with a control signal flat, not every such curve was filed as active; the % refers to the signal ratio;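 also: 0% = DMSO basal wells and 100% = rosiglitazone at 2 µM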)
Procedure, shortened: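 HEK293 UAS-bla reporter line, 1% charcoal/dextran FBS; titration, 16 h, 37 C; CCF4 loading 2 h RT; fluorescence 460/530 nm. Normalized to rosiglitazone 2 uM = 100%, DMSO = 0%.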

[6] = biological target: Vitamin D3 receptor (Homo sapiens) (UniProt P11473); assay: qHTS assay for small molecule agonists of vitamin D receptor signaling (AID 588543);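 also: 0% = DMSO basal and 100% = reference agonist control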
Procedure, shortened: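 β-lactamase reporter, VDR-UAS-bla HEK293T, agonist mode. Cells plated 5 h at 37 °C, compound titration 16 h at 37 °C, CCF4 dye 2 h RT, ratio 460/530 nm. Hill fit → EC50, efficacy vs 50 nM 1α,25-(OH)2D3.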

[7] = qHTS assay for small molecule agonists of retinoid X receptor alpha signaling (AID 588544); details: HEK293T RXRa-UAS-bla, beta-lactamase reporter, 18 h; 530 nm emission;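 as to activation: 0% = DMSO basal wells and 100% = reference agonist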
[8] = biological target: Retinoic acid receptor RXR-alpha (Homo sapiens) (UniProt P19793); assay: as above
[9] = biological target: Thyroid hormone receptor beta (Homo sapiens) (UniProt P10828); assay: qHTS assay for small molecule agonists of thyroid hormone receptor beta signaling (AID 588545);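 also: 0% = DMSO only and 100% = 10 nM T3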
Procedure, shortened: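 TR-UAS-bla-GripTite HEK 293 cells in medium with 2% charcoal/dextran FBS, 0.1 mM NEAA and 1 mM sodium pyruvate were treated with titrated compounds for 18 hrs at 37 C. Beta-lactamase reporter was read with CCF4 dye (ex 405, em 460/530 nm); EC50 from Hill fits.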

[10] = qHTS assay for small molecule antagonists of retinoid X receptor alpha signaling (AID 588546; active = well fitted inhibition curve with a large enough effect in the signal ratio, with a control signal flat, not every such curve was filed as active; the % refers to the signal ratio; also: potency is read from the fitted curve at half-maximal effect;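 as to max response: cells stimulated with 9-cis-retinoic acid as agonist; % is scaled to controls: 0 for no effect and ±100 for the full control effect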); details: HEK293T RXRa-UAS-bla, beta-lactamase ratio, antagonist mode; measured here: W530 green channel, cytotoxicity proxy
Procedure, shortened: (§1)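 Beta-lactamase reporter inhibition, read as CCF4 fluorescence ratio (ex 405, em 460/530 nm) after 2 h at RT. HEK293T UAS-bla cells, 2500/well, were stimulated with 9-cis-RA at 500 or 100 nM final alongside test compound for 18 h at 37 C.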

[11] = biological target: Retinoic acid receptor RXR-alpha (Homo sapiens) (UniProt P19793); assay: as above; details: HEK293T RXRa-UAS-bla, beta-lactamase ratio, antagonist mode
Procedure, shortened: as §1

[12] = qHTS assay for environmental chemicals that activate the Aryl hydrocarbon Receptor (AhR) signaling pathway (AID 651777; active = well fitted curve in the direction sought with a large enough effect; an effect the other way counts as inactive or inconclusive; also: % of control where 0% means no effect; nearly all actives have a fitted effect of over 15% in size); details: 1A2-DRE human hepatoma cells, luciferase, 24 h; activation: stronger effect = higher value
Procedure, shortened: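 Quantitative HTS in stably transfected human liver-derived cells whose luciferase gene sits downstream of the CYP1A2 promoter and dioxin response element. After 24 hr exposure at 37 C, One-Glo luminescence was measured.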

[13] = biological target: Peroxisome proliferator-activated receptor alpha (Homo sapiens) (UniProt Q07869); assay: qHTS assay for small molecule agonists of the peroxisome proliferator-activated receptor alpha (PPARalpha) signaling pathway (AID 651778; active = well fitted curve in the direction sought with a large enough effect; an effect the other way counts as inactive or inconclusive; also: % of control where 0% means no effect); details: PathHunter PPARalpha complementation, chemiluminescence, 6 h; max response: stronger effect = higher value
Procedure, shortened: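 Enzyme-fragment complementation assay in which ligand-bound PPARalpha translocates and forms an active enzyme that generates chemiluminescence. Cells were plated overnight, exposed to compound for 6 hr at 37 C, and then given detection reagent for 60 min at room temperature.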

[14] = qHTS assay for small molecule agonists of the antioxidant response element (ARE) signaling pathway measured by Nrf2-dependant transcriptional activity (AID 720636; active = well fitted curve in the direction sought with a large enough effect in the repeat runs; an effect the other way counts as inactive or inconclusive; also: % of control where 0% means no effect)
Procedure, shortened: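 Quantitative HTS format in HepG2 cells stably expressing an ARE-luciferase reporter; 16 hr compound treatment at 37 C, luciferase signal detected with ONE-Glo.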

[15] = qHTS assay for small molecule agonists of the antioxidant response element (ARE) signaling pathway measured by Nrf2-dependant transcriptional activity - cell viability counter screen (AID 720653; active = well fitted curve in the direction sought with a large enough effect in the repeat runs; an effect the other way counts as inactive or inconclusive; also: potency is read from the fitted curve at half-maximal effect; as to max response: % is scaled to controls: 0 for no effect and ±100 for the full control effect); details: ARE-bla HepG2 viability, CellTiter-Glo ATP luminescence, 16 h; max response: stronger effect = lower value
Procedure, shortened: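 ARE-bla HepG2 cells treated with compounds for 16 h at 37C; this counter screen measures viability as intracellular ATP by CellTiter-Glo luminescence after 30 min at room temperature.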

[16] = qHTS assay for cell viability of HEK293 cells (AID 743288; active = well fitted curve in the direction sought with a large enough effect; an effect the other way counts as inactive or inconclusive; also: nearly all actives have a fitted effect of over 50% in size; also: potency is read from the fitted curve at half-maximal effect; as to max response: % is scaled to controls: 0 for no effect and ±100 for the full control effect); details: ATP luminescence (CellTiter-Glo), 18 h; max response: stronger effect = lower value
Procedure, shortened: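 Environmental chemicals tested in qHTS format against parental HEK293 cells; 18 h treatment, 37 C; read-out ATP luminescence (CellTiter-Glo), 30 min RT development.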

[17] = qHTS assay for cell viability of the p53RE-bla HCT-116 cell line (AID 743292; active = well fitted curve in the direction sought with a large enough effect; an effect the other way counts as inactive or inconclusive; also: nearly all actives have a fitted effect of over 55% in size; also: potency is read from the fitted curve at half-maximal effect)
Procedure, shortened: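 Viability of compound-treated p53RE-bla HCT-116 cells is taken from ATP-dependent luciferase luminescence. Treatment lasts 16 h at 37 C after a 5 h settling period; detection follows 30 min at room temperature.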

[18] = biological target: Nuclear receptor subfamily 1 group I member 2 (Rattus norvegicus) (UniProt Q9R1A7); assay: qHTS assay for small molecule activators of the rat pregnane X receptor (rPXR) signaling pathway (AID 651751; call rule not given here; also: 0% is about no effect); details: rPXR reporter cells, luciferase (One-Glo), 24 h
[19] = qHTS assay for small molecule activators of the human pregnane X receptor (PXR) signaling pathway (AID 720659; call rule not given here; also: 0% is about no effect)
[20] = biological target: Thyroid hormone receptor beta (Homo sapiens) (UniProt P10828); assay: qHTS assay for small molecule antagonists of thyroid hormone receptor beta signaling (AID 588547; active = well fitted inhibition curve with a large enough effect in the signal ratio, with a control signal flat, not every such curve was filed as active; the % refers to the signal ratio; also: potency is read from the fitted curve at half-maximal effect); details: TR-UAS-bla HEK293, beta-lactamase ratio, antagonist mode, 18 h
Procedure, shortened: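 TR-UAS-bla GripTite HEK293 cells in 2% charcoal/dextran FBS medium; compounds 0.59 nM to 92 uM with T3 at 0.4nM final, 18 h at 37 C. Beta-lactamase read by CCF4 fluorescence (460/530 nm); Hill fits gave IC50 and efficacy.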

Sequence of Nuclear receptor subfamily 1 group I member 2 (Rattus norvegicus) (Q9R1A7 whole entry, looked up): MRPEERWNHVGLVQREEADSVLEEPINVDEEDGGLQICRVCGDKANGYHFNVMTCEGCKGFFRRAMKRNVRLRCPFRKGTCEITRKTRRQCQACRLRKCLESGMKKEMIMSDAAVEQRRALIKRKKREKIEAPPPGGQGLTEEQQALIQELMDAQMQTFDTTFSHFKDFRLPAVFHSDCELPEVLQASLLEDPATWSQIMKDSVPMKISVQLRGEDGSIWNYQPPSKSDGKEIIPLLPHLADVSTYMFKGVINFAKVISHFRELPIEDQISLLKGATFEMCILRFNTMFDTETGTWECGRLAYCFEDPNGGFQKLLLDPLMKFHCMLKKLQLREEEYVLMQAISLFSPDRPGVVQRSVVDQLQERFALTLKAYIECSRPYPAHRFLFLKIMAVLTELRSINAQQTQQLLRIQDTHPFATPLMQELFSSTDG
Sequence of Glucocorticoid receptor (Homo sapiens) (P04150 whole entry, looked up): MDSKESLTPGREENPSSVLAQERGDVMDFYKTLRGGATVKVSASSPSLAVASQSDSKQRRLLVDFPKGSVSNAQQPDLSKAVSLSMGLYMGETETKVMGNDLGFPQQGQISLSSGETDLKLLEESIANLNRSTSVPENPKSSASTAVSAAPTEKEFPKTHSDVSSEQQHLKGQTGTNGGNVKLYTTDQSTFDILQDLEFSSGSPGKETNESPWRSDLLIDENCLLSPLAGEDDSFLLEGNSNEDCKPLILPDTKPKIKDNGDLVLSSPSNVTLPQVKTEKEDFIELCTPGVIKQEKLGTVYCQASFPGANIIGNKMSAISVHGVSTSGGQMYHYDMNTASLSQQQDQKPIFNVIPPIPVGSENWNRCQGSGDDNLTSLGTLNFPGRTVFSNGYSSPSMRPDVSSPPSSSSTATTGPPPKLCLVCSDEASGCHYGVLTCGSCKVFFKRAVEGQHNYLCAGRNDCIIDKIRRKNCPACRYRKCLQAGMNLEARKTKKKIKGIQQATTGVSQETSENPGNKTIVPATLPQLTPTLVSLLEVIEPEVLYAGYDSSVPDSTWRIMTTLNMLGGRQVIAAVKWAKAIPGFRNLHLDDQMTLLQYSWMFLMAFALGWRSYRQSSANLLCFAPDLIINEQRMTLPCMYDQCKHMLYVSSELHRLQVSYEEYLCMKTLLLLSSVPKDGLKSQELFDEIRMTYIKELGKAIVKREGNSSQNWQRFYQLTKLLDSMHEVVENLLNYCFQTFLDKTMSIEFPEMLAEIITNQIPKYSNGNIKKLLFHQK
Sequence of Peroxisome proliferator-activated receptor gamma (Homo sapiens) (P37231 whole entry, looked up): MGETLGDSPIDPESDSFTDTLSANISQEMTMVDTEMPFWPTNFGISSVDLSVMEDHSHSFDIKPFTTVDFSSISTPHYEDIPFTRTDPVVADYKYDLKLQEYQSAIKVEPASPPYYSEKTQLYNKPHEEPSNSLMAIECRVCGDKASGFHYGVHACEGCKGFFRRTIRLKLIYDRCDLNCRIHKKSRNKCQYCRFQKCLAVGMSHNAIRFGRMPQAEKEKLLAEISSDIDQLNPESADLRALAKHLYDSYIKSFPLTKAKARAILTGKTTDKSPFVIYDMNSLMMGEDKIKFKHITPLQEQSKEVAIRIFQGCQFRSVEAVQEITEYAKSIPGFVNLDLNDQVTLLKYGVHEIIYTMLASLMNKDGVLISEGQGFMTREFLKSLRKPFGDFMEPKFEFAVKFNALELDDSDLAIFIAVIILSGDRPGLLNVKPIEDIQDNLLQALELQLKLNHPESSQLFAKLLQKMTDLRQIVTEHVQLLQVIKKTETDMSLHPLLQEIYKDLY
Sequence of Thyroid hormone receptor beta (Homo sapiens) (P10828 whole entry, looked up): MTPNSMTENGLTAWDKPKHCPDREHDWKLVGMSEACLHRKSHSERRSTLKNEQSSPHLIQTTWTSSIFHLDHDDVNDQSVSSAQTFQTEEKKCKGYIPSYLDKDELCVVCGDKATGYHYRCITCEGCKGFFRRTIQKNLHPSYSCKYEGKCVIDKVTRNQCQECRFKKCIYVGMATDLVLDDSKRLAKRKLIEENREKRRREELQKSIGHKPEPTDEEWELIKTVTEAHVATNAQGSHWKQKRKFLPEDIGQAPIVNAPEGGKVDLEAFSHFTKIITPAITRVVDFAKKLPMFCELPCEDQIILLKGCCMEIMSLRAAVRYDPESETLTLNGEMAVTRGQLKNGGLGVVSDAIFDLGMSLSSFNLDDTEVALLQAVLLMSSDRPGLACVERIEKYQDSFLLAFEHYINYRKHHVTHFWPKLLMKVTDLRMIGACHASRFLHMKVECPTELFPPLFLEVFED
Sequence of Vitamin D3 receptor (Homo sapiens) (P11473 whole entry, looked up): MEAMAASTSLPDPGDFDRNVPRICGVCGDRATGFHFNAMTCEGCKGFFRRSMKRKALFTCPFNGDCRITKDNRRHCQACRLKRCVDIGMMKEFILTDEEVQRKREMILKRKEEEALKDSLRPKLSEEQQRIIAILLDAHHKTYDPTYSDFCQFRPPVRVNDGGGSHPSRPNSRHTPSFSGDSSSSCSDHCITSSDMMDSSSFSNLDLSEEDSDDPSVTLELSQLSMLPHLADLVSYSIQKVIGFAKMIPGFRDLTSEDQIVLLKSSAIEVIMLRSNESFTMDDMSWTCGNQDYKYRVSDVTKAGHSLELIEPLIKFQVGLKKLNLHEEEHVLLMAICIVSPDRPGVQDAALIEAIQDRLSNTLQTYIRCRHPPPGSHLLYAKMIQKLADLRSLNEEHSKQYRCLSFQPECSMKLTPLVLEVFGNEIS
Sequence of Peroxisome proliferator-activated receptor alpha (Homo sapiens) (Q07869 whole entry, looked up, the tested form may be a part): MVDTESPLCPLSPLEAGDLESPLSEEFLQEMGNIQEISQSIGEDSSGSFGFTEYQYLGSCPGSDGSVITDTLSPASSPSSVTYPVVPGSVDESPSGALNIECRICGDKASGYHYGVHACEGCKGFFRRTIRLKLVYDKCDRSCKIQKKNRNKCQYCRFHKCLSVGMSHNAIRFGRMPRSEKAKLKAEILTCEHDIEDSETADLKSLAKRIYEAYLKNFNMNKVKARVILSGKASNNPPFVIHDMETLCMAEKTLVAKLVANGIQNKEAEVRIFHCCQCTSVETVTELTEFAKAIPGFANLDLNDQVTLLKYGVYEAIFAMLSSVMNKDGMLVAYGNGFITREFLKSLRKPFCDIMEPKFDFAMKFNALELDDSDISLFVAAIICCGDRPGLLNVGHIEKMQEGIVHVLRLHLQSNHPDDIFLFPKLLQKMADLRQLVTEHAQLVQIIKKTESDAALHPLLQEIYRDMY
Sequence of Estrogen receptor (Homo sapiens) (P03372 whole entry, looked up): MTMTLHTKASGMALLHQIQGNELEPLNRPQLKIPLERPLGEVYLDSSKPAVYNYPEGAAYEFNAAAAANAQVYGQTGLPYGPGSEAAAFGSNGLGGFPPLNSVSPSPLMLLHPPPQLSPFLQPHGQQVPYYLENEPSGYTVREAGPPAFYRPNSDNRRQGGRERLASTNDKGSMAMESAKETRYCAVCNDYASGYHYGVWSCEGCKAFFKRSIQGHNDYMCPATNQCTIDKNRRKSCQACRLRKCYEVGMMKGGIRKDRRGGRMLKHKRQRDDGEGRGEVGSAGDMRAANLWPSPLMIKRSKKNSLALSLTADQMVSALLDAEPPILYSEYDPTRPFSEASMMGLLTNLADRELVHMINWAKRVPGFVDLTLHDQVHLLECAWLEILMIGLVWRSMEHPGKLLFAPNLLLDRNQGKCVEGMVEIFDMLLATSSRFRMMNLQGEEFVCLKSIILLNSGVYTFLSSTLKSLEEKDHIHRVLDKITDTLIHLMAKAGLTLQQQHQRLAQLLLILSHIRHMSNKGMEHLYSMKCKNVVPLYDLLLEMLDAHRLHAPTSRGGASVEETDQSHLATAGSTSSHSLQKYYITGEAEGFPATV
Sequence of Retinoic acid receptor RXR-alpha (Homo sapiens) (P19793 whole entry, looked up): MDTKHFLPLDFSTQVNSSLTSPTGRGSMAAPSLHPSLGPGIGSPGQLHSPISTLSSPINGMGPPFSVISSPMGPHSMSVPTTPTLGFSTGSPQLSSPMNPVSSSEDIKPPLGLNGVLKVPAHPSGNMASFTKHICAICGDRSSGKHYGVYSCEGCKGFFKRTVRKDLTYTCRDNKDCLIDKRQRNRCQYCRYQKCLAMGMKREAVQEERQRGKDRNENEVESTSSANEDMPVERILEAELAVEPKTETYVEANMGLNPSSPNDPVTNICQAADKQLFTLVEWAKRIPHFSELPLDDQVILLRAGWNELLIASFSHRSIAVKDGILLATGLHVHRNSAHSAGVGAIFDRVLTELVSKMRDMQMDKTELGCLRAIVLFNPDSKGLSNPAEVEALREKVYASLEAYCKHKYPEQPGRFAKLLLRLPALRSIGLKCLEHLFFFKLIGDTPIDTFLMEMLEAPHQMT

C=CCOC(=O)CC(C)C
13%: max response [4]
-1.51%: max response [7]
inactive: Potency [1] | activation [2] 0.929% | Potency [3] | outcome [5] | outcome [6] | Potency [8] | Potency [9] | max response [11] 1.64% | activation [12] -1.24% | max response [13] -0.161% | Potency [14] | max response [15] -7.46% | max response [16] -9.09% | Potency [17] | max response [18] -1.76% | outcome [19]
-12.5%: max response [10]

O=c1[nH]sc2ccccc12
-44.3%: max response [10]
inactive: Potency [1] | activation [2] -3.87% | outcome [6] | Potency [9] | activation [12] 2.41% | max response [13] -8.62% | max response [15] -17.7% | Potency [17] | outcome [19]
active: Potency [11] 20 µM | Potency [20] 15.8 µM

C=CC(=O)OCC[N+](C)(C)C
1.52%: max response [10]
1.33%: max response [7]
35.3%: max response [4]
inactive: Potency [1] | outcome [5] | outcome [6] | Potency [8] | Potency [9] | max response [11] 1.59% | activity change % (negative = inhibition) [20] -9.01% | activation [12] 0.372% | max response [13] -0.129% | max response [15] 1.86% | Potency [17] | max response [18] -0.896%

CNc1nc(=O)n(C2CCC(O)CC2)c(=O)n1C (stereo not given)
29.9%: max response [4]
inactive: Potency [1] | activation [2] 2.82% | Potency [3] | outcome [5] | Potency [8] | Potency [9] | max response [11] 4.66% | activity change % (negative = inhibition) [20] -13.9% | activation [12] -1.26% | max response [13] -1.33% | Potency [14] | max response [15] -6.82% | max response [16] -1.62% | Potency [17] | max response [18] -0.414% | outcome [19]
-9.94%: max response [7]
-9.65%: max response [10]

c1ccc(B(c2ccccc2)c2ccccc2)cc1
7.43%: max response [7]
3.4%: max response [10]
-3.44%: max response [4]
inactive: Potency [1] | activation [2] -5.17% | Potency [3] | outcome [6] | Potency [8] | Potency [9] | max response [11] -24.3% | activation [12] 1.54% | max response [13] -0.443% | Potency [14] | max response [15] -1.71% | max response [16] -15.9% | Potency [17] | max response [18] 1.02%

OCC(CO)(CO)COCC(CO)(CO)CO
-6.03%: max response [7]
-4.98%: max response [10]
inactive: Potency [1] | outcome [5] | outcome [6] | Potency [8] | Potency [9] | max response [11] -11.8% | activity change % (negative = inhibition) [20] -4.48% | activation [12] 3.82% | max response [13] 0.242% | Potency [14] | max response [15] 3.18% | max response [16] -12.4% | Potency [17] | max response [18] 3.21%

CCCCC(CC)COP(=O)(O)OCC(CC)CCCC (stereo not given)
-7.8%: max response [10]
-17.6%: max response [4]
inactive: Potency [1] | activation [2] -13.4% | outcome [6] | Potency [9] | max response [11] -10.6% | activity change % (negative = inhibition) [20] -4.02% | activation [12] -0.89% | max response [13] 10.3% | Potency [14] | max response [15] -10.7% | Potency [17] | max response [18] 0.935%

Cl[Si](Cl)(c1ccccc1)c1ccccc1
-8.47%: max response [10]
-17.4%: max response [7]
5.91%: max response [4]
inactive: Potency [1] | activation [2] 0.877% | Potency [3] | outcome [5] | outcome [6] | Potency [8] | Potency [9] | max response [11] -0.846% | activation [12] -1.05% | max response [13] 5.98% | Potency [14] | max response [15] -10.9% | max response [16] 1.19% | Potency [17]

CCCCCCCCCCO
inactive: Potency [1] | activation [2] -0.536% and 2.82% | Potency [3] | outcome [5] | outcome [6] | Potency [8] | Potency [9] | max response [11] 6.68% and -9.14% | activity change % (negative = inhibition) [20] 16.6% and -15.4% | activation [12] -1.2% and 0.559% | max response [13] -0.236% and 5.87% | max response [15] -7.77% and 2.22% | max response [16] -9.96% and -5.95% | Potency [17]
-3.16% and -6.7%: max response [7]
-1.67% and -3.39%: max response [10]

Nc1c(N=Nc2ccc(S(=O)(=O)CCOS(=O)(=O)O)cc2)c(S(=O)(=O)O)cc2cc(S(=O)(=O)O)c(N=Nc3ccc(S(=O)(=O)CCOS(=O)(=O)O)cc3)c(O)c12
-13.3%: max response [10]
-15.1%: max response [4]
-7.65%: max response [7]
active: Potency [15] 35.5 µM | Potency [16] 35.5 µM | Potency [17] 25.1 µM
inactive: Potency [1] | outcome [6] | Potency [8] | Potency [9] | max response [11] -5.5% | activity change % (negative = inhibition) [20] -6.2% | activation [12] -7.65% | max response [13] -8.75% | Potency [14] | max response [18] -11.2% | outcome [19]

C/C=C/C/C=C\CCCCCCCCOC(C)=O
15.9%: max response [4]
-5.66%: max response [10]
-14.4%: max response [7]
inactive: Potency [1] | outcome [5] | outcome [6] | Potency [8] | Potency [9] | max response [11] -0.494% | activity change % (negative = inhibition) [20] -5.4% | activation [12] 1.59% | max response [13] -1.2% | Potency [14] | max response [15] 5.44% | max response [16] 0.639% | Potency [17] | max response [18] 0.0563% | outcome [19]
